{
  "source": "ChEMBL document CHEMBL3433997",
  "about": "“St. Jude Leishmania screening dataset” (2016)",
  "data": [
    {"target": "Glucose transporter (Leishmania mexicana) (UniProt O61059)", "assay": "ST_JUDE_LEISH: Cytotoxicity at 2uM final concentration against transgenic Leishmania Mexicana promastigotes LmGT2 that are glucose transport deficient and complemented with the L. Mexicana glucose transporter 2. Activity is measured by DNA content using SYBR green in vitro", "format": "functional", "units": {"inhibition": "%"}, "values": [
      {"smiles": "CS(=O)(=O)c1ccccc1CNC(=O)c1cccc(-c2ccc(-c3nc4cc(C(F)(F)F)ccc4[nH]3)cc2)c1", "inhibition": 0.15},
      {"smiles": "COc1ccccc1NC(=O)NC1CCN(CCCCCNC(=O)/C=C/c2ccc(Cl)c(Cl)c2)CC1", "inhibition": 2.7},
      {"smiles": "CCCN(c1ccc(O)c(CN2CCCCC2)c1)c1ccc([N+](=O)[O-])cn1", "inhibition": 1.09},
      {"smiles": "CC(C)C[C@H](NC(=O)c1cc2ccccc2s1)C(=O)N[C@H]1CCN(Cc2ccc(OC[C@@H]3CCCN3C)c(Cl)c2)C1", "inhibition": 8.09},
      {"smiles": "CCCCOc1c(CCNCCCCNCCc2cc(OC)c3ccccc3c2OCCCC)cc(OC)c2ccccc12", "inhibition": 2.03},
      {"smiles": "CN1CCC(C(=O)Nc2cccc(-c3ccc(-c4nc5ccccc5[nH]4)cc3)c2)CC1", "inhibition": 1.04},
      {"smiles": "CN(Cc1cccc(C#N)c1)C1CCN(c2cc(NC(=O)c3cccc(F)c3)ccn2)CC1", "inhibition": 4.33},
      {"smiles": "Clc1ccc(-c2nc(-c3ccncc3)c[nH]2)cc1Cl", "inhibition": -0.87},
      {"smiles": "O=C(Nc1cc(F)c(F)c(-c2cccnc2)c1)N1CCc2cc(Cl)c(Cl)cc21", "inhibition": -0.31},
      {"smiles": "CC(=O)Nc1ccc(CN2CCc3ccc(NS(=O)(=O)c4cccc(OCc5ccc(Cl)cc5)c4)cc3CC2)s1", "inhibition": 0.54},
      {"smiles": "O=C(/C=C/c1ccc(Cl)c(Cl)c1)NCCCCCN1CCC(NC(=S)Nc2ccc(Cl)cc2Cl)CC1", "inhibition": 7.71},
      {"smiles": "CC[C@H]1CN2CCc3c([nH]c4ccccc34)[C@@H]2C[C@@H]1CC1c2cc(OC)c(OC)cc2CCN1C", "note": "(stereo not given in full)", "inhibition": 9.79},
      {"smiles": "O=C(/C=C/c1ccc(Cl)c(Cl)c1)NCCCCCN1CCN(C(=O)Nc2ccc(Cl)c(C(F)(F)F)c2)CC1", "inhibition": -1.28},
      {"smiles": "Oc1ccc(Cl)cc1CN1CCC2(CCCN(CC3CCC3)C2)C1", "note": "(stereo not given)", "inhibition": 1.23},
      {"smiles": "O=C1CCCN1CCCNCc1ccc(-c2cccc(-c3nc4cc(F)ccc4[nH]3)c2)cc1", "inhibition": -2.7},
      {"smiles": "Cc1[nH]c(C)c(-c2ccc(-c3ccc(OC(F)(F)F)cc3)cc2)c(=O)c1Cl", "inhibition": -2.04},
      {"smiles": "COC(=O)c1ccc(OCC(O)CO)cc1O", "note": "(stereo not given)", "inhibition": -0.04},
      {"smiles": "COc1ccc2nccc(N3CCC(CCNCc4cc5c(cn4)OCCO5)CC3)c2c1", "inhibition": 4.48},
      {"smiles": "CCC(=O)Nc1cc(=O)[nH]c2nc(-c3ccc(Cl)cc3)nn12", "inhibition": -2.81},
      {"smiles": "CCO[C@H]1CN[C@H](C#Cc2cc3c(Nc4ccc(OCc5cccc(F)c5)c(Cl)c4)ncnc3s2)C1", "inhibition": 3.03},
      {"smiles": "CN(C)CCOc1ccc(N2CCN(CCCCNC(=O)c3ccc(NC(=O)c4ccc(Cl)cc4)cc3)CC2)cc1", "inhibition": 3.48},
      {"smiles": "CCOCCCn1c(=N)c(C(=O)NCc2ccc(OC)cc2)cc2c(=O)n3cccc(C)c3nc21", "inhibition": 3.8},
      {"smiles": "CN(Cc1ccc(-c2ccc(C(F)(F)F)cc2)cc1)C(=O)Cn1c(CCc2cccc(F)c2F)cc(=O)c2ccc(OCCCN3CCCCC3)cc21", "inhibition": -0.5},
      {"smiles": "CCC(Cc1ccccc1)c1cc(O)c(Cc2ccc(-c3ccccc3)cc2)c(=O)o1", "note": "(stereo not given)", "inhibition": 0.95},
      {"smiles": "Brc1ccc(C=NNc2nc3ccccc3[nH]2)cc1", "inhibition": 2.59}
    ]}
  ]
}
